From PubChem BioAssay (NCATS)
Inconclusive results are not listed. Activity calls are given as the source filed them. The call rests on the fitted dose curve; in most records, active means well fitted inhibition curve with a large enough effect; inconclusive means small, poorly fitted or top-dose-only effect; inactive means flat fitted curve, though single readings scatter.

Key:
[1] = target: Glutathione peroxidase 1 (Homo sapiens) (UniProt P07203); experiment: Primary qHTS Assay for Inhibitors of Recombinant Selenoprotein Glutathione Peroxidase 1 (GPX1) (AID 1845191); further: nearly all actives have a fitted effect of over 65% in size
Chain of Glutathione peroxidase 1 (Homo sapiens) (P07203 whole entry, looked up): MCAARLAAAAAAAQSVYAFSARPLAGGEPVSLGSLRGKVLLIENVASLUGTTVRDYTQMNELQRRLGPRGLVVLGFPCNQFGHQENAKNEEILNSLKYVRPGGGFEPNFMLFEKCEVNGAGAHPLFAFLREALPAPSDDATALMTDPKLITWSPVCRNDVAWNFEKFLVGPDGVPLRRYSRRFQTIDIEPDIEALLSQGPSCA
In short: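 10 nM GPX1 + cpd, 30 min RT; start w/ 1 mM GSH, 0.5 mM cumene hydroperoxide, 0.5 mM NADPH, 100 nM GR, 0.01% BSA; buffer 50 mM Tris-HCl pH 7.5, 2 mM EDTA, 150 mM NaCl; Fl 340/450, 0 & 15 min.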

[2] = target: Phospholipid hydroperoxide glutathione peroxidase GPX4 (Homo sapiens) (UniProt P36969); experiment: Primary qHTS Assay for Inhibitors of Recombinant Selenoprotein Glutathione Peroxidase 4 (GPX4) (AID 1845192); further: series mostly up to about 50 µM; nearly all actives have a fitted effect of over 65% in size
Chain of Phospholipid hydroperoxide glutathione peroxidase GPX4 (Homo sapiens) (P36969 whole entry, looked up): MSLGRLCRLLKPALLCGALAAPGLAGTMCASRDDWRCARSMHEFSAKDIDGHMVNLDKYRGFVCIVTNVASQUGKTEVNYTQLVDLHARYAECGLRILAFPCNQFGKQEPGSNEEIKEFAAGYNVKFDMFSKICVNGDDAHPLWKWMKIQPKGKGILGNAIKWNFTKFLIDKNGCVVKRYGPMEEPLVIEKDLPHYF
In short: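 NADPH consumption, followed by fluorescence at 340/450 nm between 0 and 15 min, reports GPX4 activity via coupled glutathione reductase (100 nM). Enzyme 200 nM was pre-exposed to compound 30 min; 0.5 mM cumene hydroperoxide and 1 mM GSH served as substrates.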

[3] = target: Luciferin 4-monooxygenase (Photinus pyralis) (UniProt P08659); experiment: Primary firefly luciferase (FLuc) qHTS assay for identification of artifact compounds. (AID 1845220); further: nearly all actives have a fitted effect of over 60% in size
In short: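 Cell-free, 1536-well qHTS. Buffer pH 7.6 with 0.01% Tween-20 and 0.05% BSA; 10 uM D-luciferin, 10 uM ATP; 10 nM P. pyralis luciferase; luminescence after 5 min.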

Measured: Potency

COC(=O)C1C(c2ccc(O)cc2)C(C(=O)OC)C1c1ccc(O)cc1 (configuration not stated)
inactive: all assays above

CCC1CC2C(C)=CC3CCCCC3C2(C)C2(OC(=O)C(C)(O)OC2=O)O1 (configuration not stated)
inactive: all assays above

C=CC1(C)CC(OC(=O)C(=C)C(O)COC(C)=O)C(C(=C)C(=O)OC)C(O)C1C(=C)CO (configuration not stated)
inactive: all assays above

CC(C)C1(O[C@@H]2O[C@H](CO)[C@@H](O)[C@H](O)[C@H]2O)CC=C(CO)CC1 (some centres not stated)
inactive: all assays above
